Consider 10 compounds from PubChem BioAssay (EPA / NIEHS).

Results filed as inconclusive are left out. Active and inactive are the calls of the source. The calls were made as follows: active = hit-call score of the fitted dose curve at least 0.9, where 1 is the maximum; inconclusive = response in the unintended direction; inactive = score below 0.9.

Chain of Bile acid receptor (Homo sapiens) (Q96RI1 whole entry, looked up): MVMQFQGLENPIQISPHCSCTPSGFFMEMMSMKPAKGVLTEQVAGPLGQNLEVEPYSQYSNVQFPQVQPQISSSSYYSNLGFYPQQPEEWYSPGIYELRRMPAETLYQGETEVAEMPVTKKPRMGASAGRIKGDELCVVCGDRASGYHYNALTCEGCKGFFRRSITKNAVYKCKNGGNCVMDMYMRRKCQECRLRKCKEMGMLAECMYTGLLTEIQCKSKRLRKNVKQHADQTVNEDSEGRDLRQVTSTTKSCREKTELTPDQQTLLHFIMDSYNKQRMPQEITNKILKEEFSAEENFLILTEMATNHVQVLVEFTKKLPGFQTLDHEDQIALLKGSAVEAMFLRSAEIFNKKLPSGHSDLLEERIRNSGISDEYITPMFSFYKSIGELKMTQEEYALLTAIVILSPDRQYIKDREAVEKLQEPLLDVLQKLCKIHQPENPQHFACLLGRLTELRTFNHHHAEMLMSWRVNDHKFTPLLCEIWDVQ

The target in the assay is Bile acid receptor (Homo sapiens) (UniProt Q96RI1). The assay can be described thus: NVS_NR_hFXR_Antagonist: NovaScreen (NVS) Nuclear Receptor Binding Assay for human Farnesoid X Receptor Antagonism (FXR) (AID 2283350). On the procedure:
NVS_NR_hFXR_Antagonist is a biochemical, single-readout assay that uses extracted gene-proteins in a cell-free assay. Measurements were taken 1 hour after chemical dosing in a 384-well plate.NVS_NR_hFXR_Antagonist is one of one assay component(s) measured or calculated from the NVS_NR_hFXR_Antagonist assay. It is designed to make measurements of fluorescent resonance energy transfer, a form of binding reporter, as detected with fluorescent resonance energy transfer signals by Time-Resolved Fluorescence Resonance Energy Transfer (TR-FRET) technology.Data from the assay component NVS_NR_hFXR_Antagonist was analyzed into 1 assay endpoint. This assay endpoint, NVS_NR_hFXR_Antagonist, was analyzed in the positive analysis fitting direction relative to DMSO as the negative control and baseline of activity. Using a type of binding reporter, loss-of-signal activity can be used to understand changes in the binding as they relate to the gene NR1H4. Furthermore, this assay endpoint can be referred to as a primary readout, because the performed assay has only produced 1 assay endpoint. To generalize the intended target to other relatable targets, this assay endpoint is annotated to the nuclear receptor intended target family, where the subfamily is non-steroidal.
Binding assays used specific radioligands (tritiated, iodinated) with non-radioactive competitive displacement ligands in agonist or antagonist protocols (as indicated) and various reference compounds and inhibitors to titrate specific binding to receptors and transporters. Most enzyme assays (CYPs, kinases, phosphatases, proteases, HDACs) used recombinant protein and specific substrates (fluorescence mostly, some colorimetric and radioactive) and inhibitors, followed by a biochemical separation of substrate and product. All assays for the biochemical HTS were initially run in duplicate at a single concentration (10 uM for CYP450 assays and 25 uM for all others). […] Each assay was run with positive and negative controls, and concurrent controls on every plate. The follow-up (secondary) screen tested active chemical-pairs in concentration series, as well as a few additional assays not tested in the primary screen, some selected negative inactives, and several cases re-run in the concentration series for confirmatory purposes.
`CCOP(=O)(OCC)Oc1cc(C)nc(C(C)C)n1`: the compound was called inactive.
Same read-out and setting: the same measure for `CCCCOC(=O)c1ccccc1C(=O)O`: “inactive”; for `C=C(C)[C@H]1Cc2c(ccc3c2O[C@@H]2COc4cc(OC)c(OC)cc4[C@@H]2C3=O)O1`: “inactive”.
Broadly, the AC50 is the midpoint of the concentration-response curve, whichever way the signal moves. As for `CC(COc1ccc(Oc2ccccc2)cc1)Oc1ccccn1` (stereo not given), the half-maximal activity concentration (AC50) is 6.89 µM (active).
Consider `COc1ccc(C(=CC(=O)N2CCOCC2)c2ccc(Cl)cc2)cc1OC`, for which the compound was classed as inactive.
Still for that read-out and setting: with `CSc1nnc(C(C)(C)C)c(=O)n1N` the entry was “inactive”; with `Cc1ccn2nc(S(=O)(=O)Nc3c(F)cccc3F)nc2n1`, “inactive”; with `CNc1cnn(-c2cccc(C(F)(F)F)c2)c(=O)c1Cl`, “inactive”.
On to `CC1(C(=O)Nc2ccc(O)c(Cl)c2Cl)CCCCC1`, for which the compound was classed as inactive.
The same measure, in the same setting: the same measure for `CCCSP(=O)(OCC)SCCC`: “inactive”.
